Assay outcomes: PubChem, The Scripps Research Institute Molecular Screening Center
rCAG RNA binder = r(CAG) repeat RNA binding | AID 651821 | TO-PRO-1 dye displacement fluorescence | actives 1.3% (n = 370,000) | inhibition, % at 3 µM;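 active = inhibition above the plate cutoff, the mean of all test compounds on that plate plus 3 SD, cut at about 35% in these data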;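 note: higher means more dye released from RNA so lower well fluorescence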
MsrA act = bovine methionine sulfoxide reductase A activation; purified bovine MsrA, absorbance read-out; activation, % at 10.6 µM; actives 0.3% (n = 360,000); AID 602163; in the data active = activation above about 7.5%
sPLA2-III inh = Inhibits HGIII-sPLA2 liposome hydrolysis, primary screen. Q9NZ20. QFRET BODIPY PC-A2 liposome hydrolysis, fluorescence. actives 0.56% (n = 370,000). inhibition, % at 12.2 µM;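 active = inhibition above mean plus 3 SD of compounds lying within the high and low control bounds, cut at about 19% in these data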
Target sequence (Q9NZ20 whole entry, looked up): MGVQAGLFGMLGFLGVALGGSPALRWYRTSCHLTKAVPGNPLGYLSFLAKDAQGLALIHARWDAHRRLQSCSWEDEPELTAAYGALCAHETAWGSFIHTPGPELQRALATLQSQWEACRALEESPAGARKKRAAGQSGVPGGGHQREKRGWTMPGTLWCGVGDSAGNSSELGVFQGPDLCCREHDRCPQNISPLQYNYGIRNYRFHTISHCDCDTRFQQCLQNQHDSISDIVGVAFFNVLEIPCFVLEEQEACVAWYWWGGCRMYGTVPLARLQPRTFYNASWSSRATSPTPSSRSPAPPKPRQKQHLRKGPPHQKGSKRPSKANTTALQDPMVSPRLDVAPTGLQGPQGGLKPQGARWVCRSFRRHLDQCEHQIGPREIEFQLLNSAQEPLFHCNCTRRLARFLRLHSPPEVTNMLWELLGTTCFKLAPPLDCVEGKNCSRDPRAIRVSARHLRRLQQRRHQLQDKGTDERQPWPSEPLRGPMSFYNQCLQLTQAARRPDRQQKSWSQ
PG9 binder = small molecules binding HIV-1 gp120 antibody PG9. TR-FRET gp120-PG9 antibody binding. inhibition, % at 6.7 µM. actives 0.43% (n = 360,000); in the data active = inhibition above about 8.5%
MsrA inhibitor = bovine MsrA inhibition. purified bovine MsrA, absorbance read-out. inhibition, % at 15.5 µM. actives 0.75% (n = 360,000). AID 651718; in the data active = inhibition above about 4.5%
rCAG bind conf = r(CAG) RNA repeat binding, confirmation; TO-PRO-1 dye displacement fluorescence; shares compounds with rCAG RNA binder; actives 70% (n = 4,300); inhibition, % at 3 µM;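 active = inhibition above a per-plate cutoff, the mean inhibition of sample wells plus 3 SD, cut at about 35% in these data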;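 note: loss of TO-PRO-1 fluorescence as compound displaces dye from 1x1 AA loop RNA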
DNA CAG counter = disrupts DNA CAG TO-PRO-1 complex, flagging rCAG hits | shares compounds with rCAG RNA binder | d(CAG) DNA oligo TO-PRO-1 dye displacement, fluorescence | inhibition, % at 3 µM | actives 94% (n = 4,300);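 active = inhibition above its plate's cutoff, the mean test-well inhibition plus 3 SD, cut at about 4.8% in these data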;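 note: hits displace the dye from DNA and so lower well fluorescence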
dCAG dye DR = DNA CAG dye complex inhibition, dose response counter-screen; DNA CAG/GTC duplex TO-PRO-1 dye displacement fluorescence; IC50, µM; actives 20% (n = 250); AID 686960; shares compounds with rCAG RNA binder; in the data active = IC50 below about 10 µM
Each line names hits and unclear results; the compound was inactive in the other large screens (follow-up assays come after a bar, where shown). This is a sample that favours compounds with a hit; in the whole collection about 3.2% have one here.

O=C(Nc1ccc(S(=O)(=O)Nc2nccs2)cc1)c1cccc(N2C(=O)c3ccccc3C2=O)c1	rCAG RNA binder 69 | rCAG bind conf 58 | DNA CAG counter 23
O=C(NCc1cccnc1)C1Cc2c(-c3ccc(Cl)cc3)ccnc2O1 (stereo not given)	none
Cc1ccc(C)c(NC(=O)CN2C(=O)CCSc3ccccc32)c1	none (no result: MsrA act, PG9 binder, MsrA inhibitor)
CCOC(=O)N1C(=O)C[C@](Sc2ccc(OC)cc2)(C(=O)N2CCOCC2)[C@H]1c1ccc(OC)cc1	none (no result: MsrA act, PG9 binder, MsrA inhibitor)
CCc1nnc(NS(=O)(=O)c2ccc(NC(=O)c3ccc(C#N)cc3)cc2)s1	rCAG RNA binder 36 | rCAG bind conf inactive | DNA CAG counter inactive
O=C(N/N=C/c1c(O)n(Cc2ccccc2)c(=O)c2ccccc12)c1cccnc1	rCAG RNA binder 69 | rCAG bind conf 64 | DNA CAG counter 25
CCc1nc(SCC(=O)NCCc2ccccc2)c2oc3ccccc3c2n1	none
CCOC(=O)C1=NOC(C(=O)NC2CCCC2)(C(=O)C2CC2)C1 (stereo not given)	none (no result: MsrA act, PG9 binder, MsrA inhibitor)
O=C(Cn1nnc(-c2cccc(C(F)(F)F)c2)n1)NNS(=O)(=O)c1cccc(C(F)(F)F)c1	rCAG RNA binder 54 | rCAG bind conf 38 | DNA CAG counter 10
CCCCCCn1c(-c2ccc(Cl)cc2Cl)csc1=Nc1ccccc1	none (no result: MsrA act, PG9 binder, MsrA inhibitor)
CC1CCCCN1C(=O)COC(=O)CNC(=O)c1sc2ccccc2c1Cl (stereo not given)	none
COC(=O)[C@]12C[C@H](CC(=O)NCc3cccc(C(F)(F)F)c3)C(=O)N(Cc3ccco3)C1=C[C@H](C1CCCC1)O[C@@H]2C	none (no result: MsrA act, PG9 binder, MsrA inhibitor)
CCOc1cc([N+](=O)[O-])cc(/C=C2/NC(=O)N(Cc3ccccc3F)C2=O)c1O	rCAG RNA binder 45.6, MsrA inhibitor 4.6 | rCAG bind conf 46.6 | DNA CAG counter 13.8
O=C1C=C(O)c2c(O)cc(O)c(O)c2C1=O	rCAG RNA binder 56 | rCAG bind conf inactive | DNA CAG counter 5.2
CCc1nnc(NS(=O)(=O)c2ccc(N/C=C\C(=O)c3ccc4ccccc4c3)cc2)s1	rCAG RNA binder 71 | rCAG bind conf 86 | DNA CAG counter 61
Cc1ccc(S(=O)(=O)Oc2cccc(/C=N/Nc3ccc(C(=O)O)cc3)c2)cc1	rCAG RNA binder 74.4 | rCAG bind conf 57.7 | DNA CAG counter 17.3
CN(C)c1ccc(-c2noc(C3CCN(S(=O)(=O)c4cccc(C(=O)O)c4)CC3)n2)cc1	rCAG RNA binder 65.4 | rCAG bind conf 67.6 | DNA CAG counter 32.0
COc1ccc(C=Nn2c(-c3ccc(F)cc3)n[nH]c2=S)cc1OCc1ccccc1	rCAG RNA binder 34.6 (no result: MsrA act, PG9 binder, MsrA inhibitor) | rCAG bind conf 39.4 | DNA CAG counter 11.9
CC(=O)Nc1ccc(NC(=O)C(C)OC(=O)c2ccccc2NS(=O)(=O)c2cccs2)cc1 (stereo not given)	none
O=C(NC1CC1)c1ccccc1NC(=O)c1ccccc1OC(F)F	none
COc1cccc(OC)c1C(=O)NC(=S)Nc1ccc(S(=O)(=O)Nc2nccs2)cc1	rCAG RNA binder 59 | rCAG bind conf 40 | DNA CAG counter 16
O=c1nc(Nc2cccc(Cl)c2)oc2cc(Cl)oc(=O)c12	rCAG RNA binder 44 | rCAG bind conf 56 | DNA CAG counter 16 | dCAG dye DR 8.5
Cc1ccccc1Cn1c2ccccc2c2cnn(CC(=O)NCc3ccccn3)c(=O)c21	none
Cc1cccc(S(=O)(=O)NC(=O)C2(C)CCN2C(=O)Cc2ccc(C(C)(C)C)cc2)c1 (stereo not given)	rCAG RNA binder 40.3 | rCAG bind conf inactive | DNA CAG counter 7.5
Cn1c2ccccc2c2cc(/C=N/NC(=O)c3cc(O)ccc3O)ccc21	rCAG RNA binder 66.0 | rCAG bind conf 62.1 | DNA CAG counter 30.8
COC(=O)[C@]12C[C@H](CC(=O)N3CCC(c4ccccc4)CC3)C(=O)N(CCC3=CCCCC3)C1=C[C@H](C1CCCC1)O[C@@H]2C	none (no result: MsrA act, PG9 binder, MsrA inhibitor)
Cc1ccc(-n2c(SCC(=O)Nc3ccc(S(=O)(=O)Nc4nccs4)cc3)nnc2-c2cccs2)cc1	rCAG RNA binder 71.2 (no result: MsrA act, PG9 binder, MsrA inhibitor) | rCAG bind conf 67.2 | DNA CAG counter 24.6
COc1ccc(/C=C2/CN(Cc3ccc(OC)cc3OC)C3=NC(c4ccc5ccccc5c4)CC(=O)N32)cc1 (stereo not given)	none (no result: rCAG RNA binder, MsrA act, PG9 binder, MsrA inhibitor)
COc1ccc2nc(-n3c(O)c(C4=c5ccccc5=NC4=O)[nH]c3=S)sc2c1	rCAG RNA binder 49.5 | rCAG bind conf 93.6 | DNA CAG counter 78.5
CCc1ccc(S(=O)(=O)/N=C2\C=C(NS(=O)(=O)c3ccccc3)C(=O)c3ccccc32)cc1	rCAG RNA binder 59 | rCAG bind conf 89 | DNA CAG counter 66
CC1Cc2nc(SCC(N)=O)n(C)c(=O)c2S1 (stereo not given)	none
Cc1ccc2nc(-c3ccc(NC(=O)CCN4C(=O)c5ccccc5C4=O)cc3)sc2c1	none
CC(OC(=O)c1cccc(S(=O)(=O)Nc2cccc(C(F)(F)F)c2)c1)C(=O)Nc1ccc2c(c1)OCCO2 (stereo not given)	rCAG RNA binder 37 | rCAG bind conf 36 | DNA CAG counter 8.0
N#CCCN(C(=O)COC(=O)c1cccc(S(=O)(=O)Nc2ccc([N+](=O)[O-])cc2)c1)c1ccccc1	rCAG RNA binder 77 | rCAG bind conf 77 | DNA CAG counter 35
O=C(CN1C(=O)C2CCCCN2C(=O)c2ccccc21)N1CCCC1 (stereo not given)	none (no result: MsrA act, PG9 binder, MsrA inhibitor)
CC(C)C(C#CC1CC1)NCc1ccc2c(c1)OCO2 (stereo not given)	none (no result: MsrA act, PG9 binder, MsrA inhibitor)
COc1ccc(Cn2c(O)c(/C=N/NC(=O)c3cccnc3)c3ccccc3c2=O)cc1	rCAG RNA binder 75 | rCAG bind conf 71 | DNA CAG counter 33 | dCAG dye DR inactive
CC(C)(C)c1ccc(-c2nnc(SCC(=O)Nc3ccc(S(=O)(=O)Nc4nccs4)cc3)n2-c2ccc(Cl)cc2)cc1	rCAG RNA binder 61.3 (no result: MsrA act, PG9 binder, MsrA inhibitor) | rCAG bind conf 61.7 | DNA CAG counter 26.5
COc1ccc(S(=O)(=O)NC(=O)C2(C)CCN2C(=O)Cc2ccc(C(C)(C)C)cc2)cc1 (stereo not given)	rCAG RNA binder 41.6 | rCAG bind conf inactive | DNA CAG counter 4.8
O=S1(=O)c2ccc(N3CCCC3)cc2Oc2ccccc2CN1Cc1cn(Cc2ccc(C(F)(F)F)cc2)nn1	none (no result: MsrA act, PG9 binder, MsrA inhibitor)
O=C(NC(=S)Nc1ccc(S(=O)(=O)Nc2nccs2)cc1)c1ccccc1F	rCAG RNA binder 42 | rCAG bind conf 41 | DNA CAG counter 13
CC(Cc1ccccc1)=NNc1ccc([N+](=O)[O-])cc1[N+](=O)[O-]	none
CCCCNC(=O)NS(=O)(=O)c1ccc(NC(=O)CSc2nnc(-c3cccs3)n2-c2ccc(OC)cc2)cc1	rCAG RNA binder 53.9 (no result: MsrA act, PG9 binder, MsrA inhibitor) | rCAG bind conf 62.1 | DNA CAG counter 22.7
